# Assay results published in the supplement of paper PMC6522484.
# ± gives the standard deviation of the averaged measurements.
# Legend:
# [1] = system: DLD1; experiment: cell viability (CellTiter-Glo) relative to plate median (fraction of plate median); higher = more viable cells; settings: 10 µM, treatment time 24 h
# How it was run: (§1)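 Kinase inhibitor library compounds were added at a final 10 µM for 24 h to colorectal cancer cells in 384-well plates, 24 h after seeding. The cells stably expressed lentiviral TCF/Wnt firefly luciferase reporters. Firefly luciferase and CellTiterGlo luminescence came from parallel plates, and each well was normalised to its plate median (webcellHTS2, additive, untransformed), averaged over two independent replicates.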
# [2] = system: HCT116; experiment: as above; settings: 10 µM; treatment time 24 h; reporter: TCF4/Wnt
# How it was run: as §1
# [3] = system: SW480; experiment: as above; settings: 10 µM; treatment time 24 h; reporter: 7TFP
# How it was run: as §1
# [4] = system: DLD1; experiment: TCF/Wnt firefly luciferase reporter signal relative to plate median (fraction of plate median); higher = higher Wnt reporter signal; settings: 10 µM, treatment time 24 h
# How it was run: as §1
# [5] = system: HCT116; experiment: as above; settings: 10 µM; treatment time 24 h; reporter: TCF4/Wnt
# How it was run: as §1
# [6] = system: SW480; experiment: as above; settings: 10 µM; treatment time 24 h; reporter: 7TFP
# How it was run: as §1
Structure (SMILES),cell viability ([1]; reporter: 7TFP),cell viability ([1]; reporter: TCF4/Wnt),cell viability [2],cell viability [3],TCF/Wnt firefly luciferase reporter signal ([4]; reporter: 7TFP),TCF/Wnt firefly luciferase reporter signal ([4]; reporter: TCF4/Wnt),TCF/Wnt firefly luciferase reporter signal [5],TCF/Wnt firefly luciferase reporter signal [6]
Nc1nc(N)c2nc(-c3cccc(O)c3)cnc2n1,1.09 ± 0.014,1.08 ± 0.021,0.97 ± 0.018,1.04 ± 0.064,1.4 ± 0.26,1.15 ± 0.085,1.33 ± 0.31,1.34 ± 0.042
CNC(=O)CN1CCC(Oc2cc3c(Nc4cccc(Cl)c4F)ncnc3cc2OC)CC1,1 ± 0.081,1.01 ± 0.059,1.05 ± 0.028,0.893 ± 0.0042,0.943 ± 0.19,0.862 ± 0.35,0.656 ± 0.43,0.849 ± 0.07
CC(C)c1cnn2c(NCc3ccccc3)cc(NCCCCCCN)nc12,1 ± 0.067,0.969 ± 0.073,1 ± 0.055,0.921 ± 0.041,1.27 ± 0.11,1.52 ± 0.028,0.988 ± 0.14,1.2 ± 0.17
CN(C)Cc1cccc(N/C(=C2\C(=O)Nc3cc(C(N)=O)ccc32)c2ccccc2)c1,1.15 ± 0.13,1.09 ± 0.057,1.09 ± 0.028,1.085 ± 0.0071,0.977 ± 0.23,0.982 ± 0.12,1.05 ± 0.095,1.14 ± 0.035
NC(=O)Nc1cc(-c2cccc(F)c2)sc1C(=O)N[C@H]1CCCNC1,0.645 ± 0.073,0.679 ± 0.04,0.293 ± 0.12,0.838 ± 0.13,0.667 ± 0.19,0.829 ± 0.15,0.436 ± 0.15,0.982 ± 0.14
O=C(Nc1cccc(Nc2ncc(Br)c(NCCc3cnc[nH]3)n2)c1)N1CCCC1,1.07 ± 0.05,1.02 ± 0.071,0.932 ± 0.016,1.16 ± 0.05,1.74 ± 0.31,1.39 ± 0.38,1.97 ± 0.11,1.33 ± 0.13
O=C1NC(=O)/C(=C/c2ccc(-c3ccc(F)cc3O)o2)S1,1.09 ± 0.092,1.21 ± 0.028,1.19 ± 0.092,1.04 ± 0.14,0.905 ± 0.13,1.34 ± 0.47,1.7 ± 0.71,1.41 ± 0.35
C#Cc1cccc(Nc2ncnc3cc(OCCOC)c(OCCO)cc23)c1,0.923 ± 0.073,0.988 ± 0.045,1.22 ± 0.064,0.961 ± 0.013,0.821 ± 0.11,0.819 ± 0.14,0.804 ± 0.012,1.05 ± 0.098
CN(C)c1ccc(-c2nc3ncc(Cl)c(N4CCN(CC(=O)Nc5nccs5)CC4)c3[nH]2)cc1,1.1 ± 0.05,1.04 ± 0.021,1.14 ± 0.028,0.96 ± 0.057,1.1 ± 0.3,1.1 ± 0.31,1.26 ± 0.17,1.16 ± 0.064
CNC(=O)c1cc(COc2nnc(Nc3ccc(Cl)cc3)c3ccoc23)ccn1 [Telatinib (BAY 57-9352)],1.13 ± 0.23,0.987 ± 0.033,1.05 ± 0.079,0.972 ± 0.024,1.32 ± 0.05,1.09 ± 0.13,1.08 ± 0.25,1.08 ± 0.14
